697 NFkB inh = inhibitors of the PMA/ionomycin-induced NF-kB reporter in 697 B cells | 697 B-cell NF-kB luciferase reporter, 16 h | inhibition, % at 4 µM | 0.33% of 330,000 active; in the data active = inhibition above about 35%
Beta cell apopt = beta cell apoptosis inhibition. INS-1E cytokine-induced death, ATP luminescence, 48 h; percent of positive-control rescue, neutral wells zero. protection from apoptosis, % (concentration not given with the values). 0.8% of 300,000 active. AID 435005;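 active = Every replicate reaches about 75%, or at least half do and their mean reaches it too, limit read from the data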;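 note: 0% = cytokine-treated negative control wells and 100% = positive control rescue; higher means more ATP so stronger rescue from cytokine killing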
Jurkat NFkB inh = lowers PMA/ionomycin-induced NF-kB signal in Jurkat cells. PMA/ionomycin-induced NF-kB luciferase reporter, luminescence. inhibition, % at 4 µM. 0.53% of 330,000 active. AID 435003; in the data active = inhibition above about 50%
Mdm2 MdmX PPI = human Mdm2/MdmX binding inhibition; inhibition, % at 8 µM; SaOS-2 split-luciferase Mdm2/MdmX complementation, luminescence; 3% of 330,000 active;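 active = inhibition of at least 50% at 8 µM in the primary screen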
Target sequence (O15151 whole entry, looked up): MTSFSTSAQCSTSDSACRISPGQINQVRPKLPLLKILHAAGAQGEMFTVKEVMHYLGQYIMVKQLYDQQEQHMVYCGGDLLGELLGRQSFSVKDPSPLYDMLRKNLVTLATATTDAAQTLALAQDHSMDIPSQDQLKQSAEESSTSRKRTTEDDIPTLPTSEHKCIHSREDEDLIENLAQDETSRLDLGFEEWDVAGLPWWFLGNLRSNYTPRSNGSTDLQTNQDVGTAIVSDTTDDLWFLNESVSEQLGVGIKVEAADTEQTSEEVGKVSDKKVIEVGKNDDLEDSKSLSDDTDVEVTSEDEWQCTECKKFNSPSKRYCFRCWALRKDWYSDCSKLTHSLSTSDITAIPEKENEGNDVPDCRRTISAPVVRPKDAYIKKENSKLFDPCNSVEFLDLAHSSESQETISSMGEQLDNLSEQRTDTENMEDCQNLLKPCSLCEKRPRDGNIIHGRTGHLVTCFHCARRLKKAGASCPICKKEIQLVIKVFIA
Target sequence (Q00987 whole entry, looked up): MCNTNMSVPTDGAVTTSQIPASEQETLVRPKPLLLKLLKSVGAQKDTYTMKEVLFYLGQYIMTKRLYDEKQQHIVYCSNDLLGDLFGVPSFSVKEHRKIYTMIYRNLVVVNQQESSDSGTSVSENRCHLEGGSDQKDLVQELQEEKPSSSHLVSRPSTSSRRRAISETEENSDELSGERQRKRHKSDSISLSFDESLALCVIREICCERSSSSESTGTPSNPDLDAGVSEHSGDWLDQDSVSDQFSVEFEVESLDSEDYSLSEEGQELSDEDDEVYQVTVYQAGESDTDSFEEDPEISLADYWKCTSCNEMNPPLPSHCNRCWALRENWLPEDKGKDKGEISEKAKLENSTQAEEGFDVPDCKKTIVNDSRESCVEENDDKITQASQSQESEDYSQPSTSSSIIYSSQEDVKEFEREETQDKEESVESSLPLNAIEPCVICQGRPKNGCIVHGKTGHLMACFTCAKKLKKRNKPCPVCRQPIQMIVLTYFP
NTR1 ag = NTR1 (human) agonism; NTR1-U2OS beta-arrestin-GFP spot imaging, agonist mode; activation, % at 20 µM; 0.17% of 330,000 active; AID 493036;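 active = activation at or above 40% of the spot to cytoplasm intensity ratio, with at least 20 cells analyzed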;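 note: 0% = DMSO without peptide and 100% = 100 nM NTR1 peptide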
Bfl-1 A1 inh = inhibitors of the anti-apoptotic protein A1, read as caspase activation; MEF A1-2A-BIM cells, Caspase-Glo 3/7 luminescence, 3 h; percent of clofoctol response, vehicle zero; caspase activation, % (test concentration not listed); 0.066% of 330,000 active; AID 2462;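 active = over half of replicate activation scores above 10%, or exactly half above 10 with the replicate mean above 10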
Mdm2-MdmX conf = human Mdm2/MdmX binding inhibition, confirmed; shares compounds with Mdm2 MdmX PPI; luminescent assay; inhibition, % at 8 µM; 55% of 10,000 active; AID 489028; in the data active = inhibition above about 40%
Full FLuc ctr = counter-screen for Mdm2/MdmX inhibitors: full-length luciferase; shares compounds with Mdm2 MdmX PPI; SaOS-2 full-length luciferase counterscreen, luminescence; 77% of 6,200 active; AID 504607; inhibition, % at 8 µM;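 active = mean inhibition at 8 µM reaching about 37%, which flags the compound as non-specific, limit read from the data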;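 note: p53-null SaOS-2 cells with luciferase driven by a doxycycline-inducible promoter; compound on cells about two nights before reading with doxycycline added after day one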
The depositor's hits bear a star; x = no result shown. An excerpt weighted towards active compounds, which were near 3.8% of everything screened.

SMILES	697 NFkB inh	Beta cell apopt	Jurkat NFkB inh	Mdm2 MdmX PPI	NTR1 ag	Bfl-1 A1 inh	Mdm2-MdmX conf	Full FLuc ctr
CCN1CCc2nc3ccccc3c(C(=O)Nc3ccc(NC(C)=O)cc3)c2C1	8	0	6	3	1	0	x	x
COc1ccc(CCNC(=O)c2cc3c(=O)n4ccccc4nc3n(C3CCCCC3)c2=N)cc1	-68	20	14	61*	40	0	38	69*
Cc1nc(N)nc(-c2ccccc2O)n1	18	-5	-19	26	1	0	x	x
Cc1cc(OC2CCCCC2)nc(NCc2ccccc2)n1	-21	x	28	50*	3	1	31	x
Cc1cc(=O)oc2cc(OCC(=O)Nc3c(C)n(C)n(-c4ccccc4)c3=O)c(Cl)cc12	18	x	1	17	0	x	x	x
N/C(=N\OC(=O)C(c1ccccc1)c1ccccc1)c1ccccn1	-8	-2	0	77*	1	-1	28	x
Cc1ccccc1NC(=O)Nc1nnc(Cc2ccc([N+](=O)[O-])cc2)s1	3	6	-7	67*	0	0	10	x
COc1cccc(N2CCN(C(=O)c3ccc4ccccc4c3)CC2)c1	-19	x	-24	20	-1	x	x	x
O=C(N/N=C/c1ccc(F)cc1)c1c(O)c2ccccc2[nH]c1=O	-1	-2	-7	88*	-1	1	4	x
O=C(COC(=O)c1cc(=O)c2ccccc2o1)Nc1ccccc1F	8	-3	13	11	-2	0	x	x
O=C(Nc1ccc(F)cc1)C1CCCN(C2=NS(=O)(=O)c3ccccc32)C1 (centres undefined)	-8	0	-17	-4	-1	0	x	x
Cc1ccc(C(=O)N2N=C(c3ccc(Br)cc3)CC2c2ccccc2O)cc1 (centres undefined)	-12	78*	-15	75*	15	0	2	x
CCOC(=O)CN(C(=O)Cn1nnc(-c2ccc(OC)cc2)n1)C(C(=O)NC1CCCC1)c1ccc(F)cc1 (centres undefined)	18	-4	14	6	1	1	x	x
CC1CCC2(CC1)NC(=O)N(NC(=O)C1CCN(C(=O)c3ccc(Cl)cc3)CC1)C2=O (centres undefined)	7	x	3	10	0	x	x	x
Cc1ccc(C(=O)NNC(=O)C(NC(=O)c2cccc(C)c2)C(C)C)cc1 (centres undefined)	18	-14	2	-12	0	1	x	x
COc1cc(/C(C)=N/NC(=O)c2nnn(-c3nonc3N)c2-c2cccs2)ccc1O	-25	3	6	69*	4	0	6	x
CCCCC1CCC(C(=O)N(CC(C)C)c2c(N)n(CCCC)c(=O)[nH]c2=O)CC1 (centres undefined)	-8	1	1	46	15	1	x	x
Cc1ccc(S(=O)(=O)N2CCN(S(=O)(=O)N3CCC(C)CC3)CC2)cc1C	7	5	-2	-1	-1	1	x	x
COc1ccc(/C=N/NC(=O)c2cc3c(OC)ccc(OC)c3[nH]2)cc1O	-7	13	31	61*	4	1	47*	90*
COc1cc2c(cc1OC)CN(C(=O)/C=C/c1ccccc1[N+](=O)[O-])CC2	-13	8	46	61*	2	3	53*	86*
Cc1ccc(S(=O)(=O)NCc2ccc(C(=O)NCCCN3CCC(Cc4ccccc4)CC3)cc2)cc1	-9	27	20	75*	2	0	42*	43*
COc1ccccc1NS(=O)(=O)c1cccc(-n2c(O)c(C=Nc3ccccc3C(=O)O)c3ccccc3c2=O)c1	32	2	22	54*	1	0	59*	70*
CC(=O)OC1[C@H](Oc2c(O)c(C)c3c4c2[C@@H](C)CC[C@@H]4[C@@H](C)C[C@@H]3C=C(C)C)OC[C@@H](O)[C@@H]1O (some centres undefined)	3	-14	-8	20	0	1	x	x
O=C(O)c1ccc(NC2=C(Cl)C(=O)c3ccccc3C2=O)cc1	-5	14	-1	100*	-3	-5	91*	53*
O=c1[nH]c(C2CCN(S(=O)(=O)c3ccc4c(c3)OCCO4)CC2)nc2c1nnn2Cc1c(F)cccc1Cl	-20	-5	2	56*	8	0	47*	59*
SMILES	697 NFkB inh	Beta cell apopt	Jurkat NFkB inh	Mdm2 MdmX PPI	NTR1 ag	Bfl-1 A1 inh	Mdm2-MdmX conf	Full FLuc ctr
CC(C)NC(=O)c1ccc(COc2ccc(C(C)(C)C)cc2)o1	-83	x	-38	9	5	1	x	x
Cc1ccc(N2C(=O)N3[C@H]4c5ccccc5OC[C@@H]4[C@@H](c4ccccc4)[C@@]3(C)C2=O)cc1	-23	-2	12	52*	2	2	17	x
O=C(/C=C/C=C/c1ccccc1)CC1(O)C(=O)N(CCc2ccccc2)c2ccccc21 (centres undefined)	18	-1	0	53*	14	1	-1	x
COC(=O)c1c(NC(=O)COC(=O)[C@@H](NS(=O)(=O)c2cccc(Cl)c2)C(C)C)sc2c1CCC2	1	3	-30	3	8	-1	x	x
CCc1cc(SC#N)cc(C)c1NC(=O)CCl	4	99*	17	81*	10	1	41*	55*
O=Nc1c(-c2ccccc2)[nH]n(-c2ccccc2)c1=O	-4	-16	9	19	2	0	x	x
CCCCn1c(SCC(=O)NCc2ccc3c(c2)OCO3)nnc1C(CC)N(C)C (centres undefined)	16	x	3	9	2	x	x	x
CC(Cc1n[nH]c(=S)n1N)c1ccccc1 (centres undefined)	11	1	3	-15	1	0	x	x
CCCCn1c(N)c(N(CC(C)C)C(=O)c2ccc(S(=O)(=O)N3CCC(C)CC3)cc2)c(=O)[nH]c1=O	12	-2	26	1	1	0	x	x
COc1ccc(OC)c(NS(=O)(=O)c2cc3c4c(c2)CCN4C(=O)CC3)c1	11	x	-5	17	-2	x	x	x
Cc1ccc2nc(NC(=O)CN(C)S(=O)(=O)c3cccc4nsnc34)sc2c1	-74	25	41	55*	5	1	69*	58*
O=C(NCc1ccccc1F)C1CCCN(c2cnccn2)C1 (centres undefined)	-2	x	2	-16	1	0	x	x
Cc1cccc(CS(=O)(=O)c2nnc([C@H](Cc3ccccc3)NC(=O)OC(C)(C)C)o2)c1	-4	53	24	97*	-2	1	56*	54*
Cc1cc(C)c2nc(SCC(=O)Nc3ccccc3N3CCOCC3)c(C#N)cc2c1	4	1	8	46	2	1	x	x
COc1ccc(-n2nnnc2/C=C/Nc2cc(C(F)(F)F)ccc2OC)cc1	25	-1	8	0	3	-1	x	x
COc1ccc2cc1Oc1ccc(cc1)C[C@H]1c3cc(c(OC)cc3CCN1C)Oc1c(OC)c(OC)cc3c1[C@@H](C2)N(C)CC3	6	3	-3	100*	7	-1	90*	60*
